Results reported in the supplement of paper PMC12645437, “Orthogonal IMiD-Degron Pairs Induce Selective Protein Degradation in Cells” (ACS Chemical Biology, 2025).
In all, about 8,300 sequences were measured (“log2 fold change of degron read counts, EGFP-low vs EGFP+ sorted cells (limma voom), compound-induced degradation”: median about -1.1, highest 2% from about 3.2 on). For the sample, the highest values were picked, then their nearest neighbours and some sequences at random.

T1: CRBN, Q96SW2
T1 chain: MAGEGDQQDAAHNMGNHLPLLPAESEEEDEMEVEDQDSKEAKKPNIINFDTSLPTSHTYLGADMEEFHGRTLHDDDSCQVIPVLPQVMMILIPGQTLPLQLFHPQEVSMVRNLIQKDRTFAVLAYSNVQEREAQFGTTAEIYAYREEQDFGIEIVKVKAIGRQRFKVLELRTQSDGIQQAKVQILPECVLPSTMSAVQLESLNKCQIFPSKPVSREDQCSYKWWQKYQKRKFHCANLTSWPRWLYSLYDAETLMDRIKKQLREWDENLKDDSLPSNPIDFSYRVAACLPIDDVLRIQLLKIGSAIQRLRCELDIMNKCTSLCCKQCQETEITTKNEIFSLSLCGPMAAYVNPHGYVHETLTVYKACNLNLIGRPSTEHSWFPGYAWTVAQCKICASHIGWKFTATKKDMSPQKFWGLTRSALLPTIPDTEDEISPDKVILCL

B1: 46L_47E_49P_50I_52G_53F_54Q_55C_67L_, Q9UKT9 (peptide)
chain: LECPICGFQCTQKGNLLRHIKL
B2: 46L_47A_49P_50I_52G_53F_54Q_55C_67L_, Q9UKT9 (peptide)
chain: LACPICGFQCTQKGNLLRHIKL
B3: 46L_47V_49P_50I_52G_53F_54Q_55C_67L_, Q9UKT9 (peptide)
chain: LVCPICGFQCTQKGNLLRHIKL
B4: 46L_47S_49P_50I_52G_53F_54Q_55C_67L_, Q9UKT9 (peptide)
chain: LSCPICGFQCTQKGNLLRHIKL
B5: 46L_47G_49P_50I_52G_53F_54Q_55C_67L_, Q9UKT9 (peptide)
chain: LGCPICGFQCTQKGNLLRHIKL
B6: 46L_47H_49P_50I_52G_53F_54Q_55C_67L_, Q9UKT9 (peptide)
chain: LHCPICGFQCTQKGNLLRHIKL
B7: 46F_47C_49P_50Q_52G_53A_54H_55F_67L_, Q9UKT9 (peptide)
chain: FCCPQCGAHFTQKGNLLRHIKL
B8: 46F_47K_49N_50Q_52G_53H_54P_55F_67L_, Q9UKT9 (peptide)
chain: FKCNQCGHPFTQKGNLLRHIKL
B9: 46L_47K_49E_50I_52G_53F_54T_55C_67L_, Q9UKT9 (peptide)
chain: LKCEICGFTCTQKGNLLRHIKL
B10: 46L_47Q_49E_50I_52G_53F_54T_55C_67L_, Q9UKT9 (peptide)
chain: LQCEICGFTCTQKGNLLRHIKL
B11: 46L_47T_49E_50I_52G_53F_54T_55C_67L_, Q9UKT9 (peptide)
chain: LTCEICGFTCTQKGNLLRHIKL
B12: 46L_47S_49E_50I_52G_53F_54T_55C_67L_, Q9UKT9 (peptide)
chain: LSCEICGFTCTQKGNLLRHIKL
B13: 46L_47A_49E_50I_52G_53F_54T_55C_67L_, Q9UKT9 (peptide)
chain: LACEICGFTCTQKGNLLRHIKL
B14: 46L_47G_49E_50I_52G_53F_54T_55C_67L_, Q9UKT9 (peptide)
chain: LGCEICGFTCTQKGNLLRHIKL
B15: 46L_47D_49E_50I_52G_53F_54T_55C_67L_, Q9UKT9 (peptide)
chain: LDCEICGFTCTQKGNLLRHIKL
B16: 46L_47Y_49E_50I_52G_53F_54T_55C_67L_, Q9UKT9 (peptide)
chain: LYCEICGFTCTQKGNLLRHIKL
B17: 46L_47V_49E_50I_52G_53F_54T_55C_67L_, Q9UKT9 (peptide)
chain: LVCEICGFTCTQKGNLLRHIKL
B18: 46L_47L_49E_50I_52G_53F_54T_55C_67L_, Q9UKT9 (peptide)
chain: LLCEICGFTCTQKGNLLRHIKL
B19: 46L_47C_49E_50I_52G_53F_54T_55C_67L_, Q9UKT9 (peptide)
chain: LCCEICGFTCTQKGNLLRHIKL
B20: 46L_47W_49E_50I_52G_53F_54T_55C_67L_, Q9UKT9 (peptide)
chain: LWCEICGFTCTQKGNLLRHIKL
B21: 46L_47M_49E_50I_52G_53F_54T_55C_67L_, Q9UKT9 (peptide)
chain: LMCEICGFTCTQKGNLLRHIKL
B22: 46F_47E_49P_50I_52G_53R_54S_55F_67L_, Q9UKT9 (peptide)
chain: FECPICGRSFTQKGNLLRHIKL
B23: 46F_47F_49S_50V_52G_53H_54N_55F_67L_, Q9UKT9 (peptide)
chain: FFCSVCGHNFTQKGNLLRHIKL
B24: 46F_47C_49N_50Q_52G_53R_54R_55F_67L_, Q9UKT9 (peptide)
chain: FCCNQCGRRFTQKGNLLRHIKL
B25: 46L_47R_49E_50I_52G_53F_54N_55C_67L_, Q9UKT9 (peptide)
chain: LRCEICGFNCTQKGNLLRHIKL
B26: 46F_47G_49N_50Q_52G_53R_54I_55F_67L_, Q9UKT9 (peptide)
chain: FGCNQCGRIFTQKGNLLRHIKL
B27: 46F_47E_49N_50Q_52G_53R_54H_55F_67L_, Q9UKT9 (peptide)
chain: FECNQCGRHFTQKGNLLRHIKL
B28: 46F_47S_49N_50Q_52G_53R_54T_55F_67L_, Q9UKT9 (peptide)
chain: FSCNQCGRTFTQKGNLLRHIKL

Target: T1, CRBN, Q96SW2
Test: log2 fold change of degron read counts, EGFP-low vs EGFP+ sorted cells (limma voom), compound-induced degradation; higher = more compound-induced degradation of the degron-EGFP fusion; degrons are variants of IKZF1/3 zinc finger 2; compound dose not given here
Conditions: Jurkat, 18 h
[1] = compound: compound 19 (5-tert-butyl-thalidomide)
[2] = compound: compound 22 (5-morpholino-thalidomide)
[3] = compound: compound 33 (diphenyl IMiD analogue)
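Further: pooled lentiviral library of zinc finger degron-EGFP fusions in mCherry-positive Jurkat cells, FACS-sorted after compound exposure, with degron abundance counted by next-generation sequencing.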

| Sequence | log2 fold change of degron read counts [1] | log2 fold change of degron read counts [2] | log2 fold change of degron read counts [3] | log2 fold change of degron read counts (compound: thalidomide) |
| --- | --- | --- | --- | --- |
| B1 | -0.146 | -0.246 | 2.16 | 3.16 |
| B2 | 3.44 | 2.59 | 1.86 | 1.78 |
| B3 | 1.16 | 2.72 | 2.04 | 3.09 |
| B4 | 2.31 | 2.18 | 1.54 | 1.93 |
| B5 | 3.74 | 2.31 | 1.15 | 1.18 |
| B6 | 2.57 | 2.67 | 2.36 | 1.96 |
| B7 | -1.46 | -2.19 | -0.412 | -1.42 |
| B8 | -2.61 | -2.63 | -2.72 | -2.3 |
| B9 | -1 | -2.29 | -1.73 | 0.124 |
| B10 | 1.59 | 2.54 | 2.34 | 3.65 |
| B11 | 1.29 | 2.89 | 2.18 | 3.14 |
| B12 | 3.05 | 2.87 | 1.94 | 1.96 |
| B13 | 3.48 | 3.3 | 1.55 | 1.36 |
| B14 | 2.28 | 2.37 | 0.519 | 0.415 |
| B15 | 0.0603 | -0.828 | -0.732 | 0.278 |
| B16 | 3.57 | 3.51 | 3.19 | 2.25 |
| B17 | 1.83 | 2.47 | 2.5 | 3.21 |
| B18 | 0.0109 | -0.207 | 1.27 | 2.65 |
| B19 | 2.49 | 2.78 | 2.65 | 2.98 |
| B20 | 3.55 | 3.79 | 3.08 | 1.83 |
| B21 | 0.136 | 1.5 | 3.07 | 2.97 |
| B22 | -1.57 | -1.84 | 0.414 | 1.14 |
| B23 | -2.16 | -2.66 | -2.79 | -2.23 |
| B24 | -2.5 | -2.28 | -2.09 | -1.82 |
| B25 | -1.42 | -1.56 | -0.0516 | 0.0396 |
| B26 | -1.52 | -1.65 | -1.94 | -1.45 |
| B27 | -2.89 | -3.21 | -3.78 | -2.98 |
| B28 | -2.51 | -2.59 | -2.31 | -2.34 |
